The text below walks through data of PubChem BioAssay (NCI).

Molecules are shown by their SMILES. This is part of a sample that, as a whole, favours compounds with a hit. Of some 83,000 tested, about 20% had one in any assay.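 Cell lines were cultured in 96-well plates, exposed to a single compound concentration, and assessed for percent growth 48 hours later.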 Values without a mark were called inactive. The source made the active and inactive calls. How the source made its calls: active means growth percent below 10; inactive means the rest.

Test systems include HCT-15 colon; HT29 colon; SNB-75 CNS; SNB-19 CNS; PC-3 prostate; UACC-62 melanoma; LOX IMVI melanoma; SK-MEL-28 melanoma; SK-MEL-2 melanoma; EKVX NSCLC; SN12C renal; UO-31 renal; TK-10 renal; ACHN renal; CAKI-1 renal; A498 renal; CCRF-CEM leukemia; MOLT-4 leukemia; SK-MEL-5 melanoma; U251 CNS.
Holding throughout (assay): NCI-60 one-dose screen, 48 h (100 = growth as untreated, 0 = no growth, -100 = all killed)
What all share (details): 10 µM unless noted

Turning to `CCC(c1ccc(OC)cc1)C(CC)c1ccc(OCC[N+](C)(C)C)cc1` (stereo not given), the growth was 91.5% in the assay with HCT-15 colon; 28.4% in the assay with HT29 colon; 40% with SNB-75 CNS; 19.3% with SNB-19 CNS; 45.3% with PC-3 prostate; 30.3% with UACC-62 melanoma. Besides, the growth with LOX IMVI melanoma is 42.9%; in the assay with SK-MEL-28 melanoma, 45.1%; in the assay on SK-MEL-2 melanoma it was 94%; in the assay with EKVX NSCLC, 81.1%; in the assay on SN12C renal it was 34.1%; in the assay with UO-31 renal, 82.2%. The growth was 76.4% in the assay with TK-10 renal; 91% in the assay with ACHN renal; 99.2% in the assay on CAKI-1 renal; 93.2% with A498 renal; 58.8% with CCRF-CEM leukemia; 51.8% in the assay on MOLT-4 leukemia.

Take `O=C1NCC(c2cc3ccccc3[nH]c2=O)Nc2ccccc21` (stereo not given): the growth with HCT-15 colon is 106%; with HT29 colon, 98.3%; with SNB-75 CNS, 99.6%; in the assay with SNB-19 CNS, 102%; in the assay with PC-3 prostate, 93.2%; in the assay on SK-MEL-5 melanoma, 97.2%. Further, the growth in the assay with UACC-62 melanoma was 98.3%; with LOX IMVI melanoma, 98.5%; with SK-MEL-28 melanoma, 103%; in the assay with SK-MEL-2 melanoma, 100%; with EKVX NSCLC, 106%; with SN12C renal, 99.7%. Moreover, the growth is 76.8% with UO-31 renal; 87.8% in the assay with TK-10 renal; 99.7% in the assay with ACHN renal; 88.1% in the assay on CAKI-1 renal; 104% with A498 renal; 111% with MOLT-4 leukemia.

For the molecule `Cc1nc(Nc2cccnc2)sc1C(=O)/C=C/c1ccc(Cl)cc1`, the growth in the assay with HCT-15 colon was 15%; with HT29 colon it was 6.4% (active); with SNB-75 CNS it was -1.63% (active); with SNB-19 CNS, 14.2%; in the assay with PC-3 prostate, 29.4%; in the assay on SK-MEL-5 melanoma, 73.1%. Further, the growth in the assay with UACC-62 melanoma is 36.1%; with LOX IMVI melanoma it was 0.346% (active); in the assay on SK-MEL-28 melanoma, 77.8%; in the assay with SK-MEL-2 melanoma, 82.6%; in the assay with SN12C renal, 7.95% (active); in the assay on UO-31 renal, 25.3%. Further, the growth in the assay with TK-10 renal is 8.61% (active); in the assay on ACHN renal it was 40.1%; in the assay with CAKI-1 renal it was 47.1%; with CCRF-CEM leukemia it was 1.72% (active); with MOLT-4 leukemia it was 53%.

With `CCCCCCc1nc2c(c(C)nn2-c2ccccc2)c2c1CCCCC2`, the growth was 108% with HCT-15 colon; 100% in the assay with HT29 colon; 105% in the assay with SNB-75 CNS; 99.9% with SNB-19 CNS; 94.1% with PC-3 prostate; 94.3% with SK-MEL-5 melanoma. Also, the growth with UACC-62 melanoma was 101%; with LOX IMVI melanoma, 98.2%; with SK-MEL-28 melanoma, 107%; in the assay on SK-MEL-2 melanoma, 116%; in the assay with SN12C renal, 104%; in the assay on UO-31 renal, 91.5%. Also, the growth with TK-10 renal was 126%; in the assay on ACHN renal, 107%; in the assay on CAKI-1 renal it was 94.8%; in the assay on A498 renal it was 104%; in the assay with CCRF-CEM leukemia, 101%; in the assay with MOLT-4 leukemia, 106%.

As to `NC(=O)c1ccc2c(c1)OCO2`, the growth was 102% in the assay with HCT-15 colon; 84.2% in the assay with SNB-75 CNS; 109% with SNB-19 CNS; 107% in the assay on U251 CNS; 98.9% in the assay on PC-3 prostate; 99.2% in the assay with SK-MEL-5 melanoma. The growth was 103% with UACC-62 melanoma; 95.4% with LOX IMVI melanoma; 108% in the assay with SK-MEL-28 melanoma; 114% in the assay with SK-MEL-2 melanoma; 95.1% in the assay on EKVX NSCLC; 108% with SN12C renal. Further, the growth with UO-31 renal is 102%; with TK-10 renal it was 91.7%; in the assay on ACHN renal, 109%; in the assay on CAKI-1 renal, 93.5%; in the assay on A498 renal, 86.8%; with CCRF-CEM leukemia, 102%. Further, in the assay with MOLT-4 leukemia, the growth is 105%.

Turning to `N#CC1=C(N)OC2=C(C(=O)CCC2)C1c1ccco1` (stereo not given), the growth is 104% in the assay with HCT-15 colon; 109% in the assay with HT29 colon; 95.7% in the assay on SNB-75 CNS; 98.3% with SNB-19 CNS; 102% with PC-3 prostate; 101% in the assay on SK-MEL-5 melanoma. Also, the growth in the assay with UACC-62 melanoma is 112%; in the assay with LOX IMVI melanoma, 96.4%; in the assay with SK-MEL-28 melanoma, 111%; with SK-MEL-2 melanoma, 97.8%; with SN12C renal it was 107%; in the assay on UO-31 renal it was 79.3%. Besides, the growth with TK-10 renal was 96.4%; with ACHN renal, 104%; in the assay on CAKI-1 renal it was 93%; with A498 renal, 112%; in the assay with CCRF-CEM leukemia it was 107%; with MOLT-4 leukemia, 97.9%.

As to `O=[N+]([O-])c1ccc(S(=O)(=O)N2CCN(c3ccnc4cc(Cl)ccc34)CC2)c([N+](=O)[O-])c1`, the growth in the assay on HCT-15 colon was 66.6%; with HT29 colon, 93.5%; in the assay with SNB-75 CNS, 73.8%; in the assay on SNB-19 CNS, 98.2%; with PC-3 prostate, 95.1%; with SK-MEL-5 melanoma it was 98.8%. Also, the growth in the assay with UACC-62 melanoma was 81.8%; with LOX IMVI melanoma, 32%; in the assay on SK-MEL-28 melanoma, 108%; in the assay with SK-MEL-2 melanoma it was 101%; with EKVX NSCLC, 87.9%; in the assay on SN12C renal, 88.2%. Also, the growth with UO-31 renal was 55.4%; in the assay on TK-10 renal it was 95.4%; with ACHN renal, 84.3%; in the assay with CAKI-1 renal it was 81.1%; in the assay on A498 renal, 90%; in the assay on CCRF-CEM leukemia it was 14.8%. Further, the growth in the assay with MOLT-4 leukemia is 44.5%.

Take `O=C(c1ccncc1)N1N=C(c2ccc(Cl)cc2)CC1c1c[nH]c2ccccc12` (stereo not given): the growth is 93.6% with HCT-15 colon; 101% in the assay with HT29 colon; 82.4% in the assay on SNB-75 CNS; 105% in the assay with SNB-19 CNS; 82.8% in the assay with PC-3 prostate; 93.3% with SK-MEL-5 melanoma. In addition, the growth is 90.5% with UACC-62 melanoma; 86.9% in the assay with LOX IMVI melanoma; 107% in the assay with SK-MEL-28 melanoma; 83% with SK-MEL-2 melanoma; 92.9% in the assay with SN12C renal; 45.2% with UO-31 renal. The growth was 107% in the assay with TK-10 renal; 94.8% in the assay on ACHN renal; 90.2% with CAKI-1 renal; 80.5% with A498 renal; 56.7% with CCRF-CEM leukemia; 75.1% in the assay on MOLT-4 leukemia.
